Measured potencies and affinities stand elsewhere.

The subject of one assay is Staphylococcus aureus. The settings on record: Concentration 32 ug.mL-1; ASSAY_TEST Inhibition of Bacterial Growth; detection method Absorption (OD600); MEDIA CAMHB; plate type 384well; NBS; CORNING #3640; time 18 hr.
The next assay deals with Escherichia coli. The following applies: Concentration 32 ug.mL-1; ASSAY_TEST Inhibition of Bacterial Growth; detection method Absorption (OD600); MEDIA CAMHB; plate type 384well; NBS; CORNING #3640; time 18 hr.

`O=C(Cc1cc(O)ccc1O)Nc1cc(O)ccc1O`: the figures for the Inhibition in the assay with Staphylococcus aureus and in the assay on Escherichia coli were 22.67% and -14.95%, respectively.
The corresponding values for `O=C(Cc1cc(O)ccc1O)Nc1ccc(O)cc1O` are 17.97% and -13.2%.
Regarding `O=C(OCc1ccccc1)N1C(=O)C(c2ccccc2NC(=O)C(F)(F)F)=C(O)C1Cc1ccccc1` (configuration not stated), the results for the Inhibition in the assay with Staphylococcus aureus and in the assay on Escherichia coli were 36.54% and -6.54%, respectively.
Take `Oc1ccc(O)c(-c2cn(-c3ccc(O)c(O)c3)nn2)c1`: the Inhibition in the assay on Staphylococcus aureus is 34.68%; in the assay with Escherichia coli, -12.66%.
Consider `COc1ccc(C(=O)/C=C/c2ccc(OC)cc2OC)cc1`, for which the values for the Inhibition with Staphylococcus aureus and in the assay on Escherichia coli were 6.51% and -22.4%, respectively.
With `COc1ccc(OC)c(NC(=O)Nc2ccc(OC)cc2OC)c1`, the Inhibition in the assay with Staphylococcus aureus is 5.98%; in the assay with Escherichia coli it was -17.47%.
The corresponding values for `COc1ccc(CN2C(=O)C(C)C2(Cc2cn(C(=O)OC(C)(C)C)c3ccccc23)C(=O)OC(C)(C)C)cc1` (configuration not stated) are 27.02% and -6.98%.
For `O=C(Nc1ccc(O)cc1O)Nc1cc(O)ccc1O`, in that order: 10.74% and -13.5%.
The corresponding values for `COc1ccc(NC(=O)Cc2cc(OC)ccc2OC)cc1` are 31.14% and -11.77%.
As to `COc1ccc(OC)c(C(=O)CCc2ccccc2O)c1`, the results for the Inhibition in the assay with Staphylococcus aureus and in the assay with Escherichia coli were 15.3% and -20.89%, respectively.
With `COc1ccc(OC)c(-c2cn(-c3ccc(OC)c(OC)c3)nn2)c1`, the Inhibition in the assay on Staphylococcus aureus is reported as -11.96%; in the assay on Escherichia coli, -27.73%.
For `COc1ccccc1/C=C/C(=O)c1cc(OC)c(OC)cc1OC`, in that order: 26.72% and -13.16%.
For `COc1ccc(OC)c(C(=O)CCc2ccc(O)cc2)c1`, in that order: 16.63% and -22.53%.
As to `CC1C(=O)N(Cc2ccc(OCCN3CCOCC3)cc2)C1(Cc1ccccc1)C(=O)O` (configuration not stated), the Inhibition in the assay on Staphylococcus aureus was 11.78%; in the assay with Escherichia coli it was -10.5%.
Turning to `Oc1ccc(-n2cc(-c3cc(O)ccc3O)nn2)cc1`, the Inhibition was 19.08% in the assay on Staphylococcus aureus and -16.85% in the assay with Escherichia coli.
With `COc1ccc(OC)c(CC(=O)Nc2ccc(OC)cc2OC)c1`, the Inhibition in the assay on Staphylococcus aureus is given as 26.56%; in the assay on Escherichia coli, -12.34%.
For the molecule `COc1ccc(OC)c(C(=O)/C=C/c2ccccc2O)c1`, the Inhibition with Staphylococcus aureus is 11.52%; with Escherichia coli, -22.92%.
As to `O=C(/C=C/c1c[nH]c2ccc(O)cc12)c1cc(O)ccc1O`, the Inhibition with Staphylococcus aureus was 20.75%; in the assay with Escherichia coli, -12.64%.
With `O=C(CCc1ccc(O)cc1O)c1cc(O)ccc1O`, the Inhibition with Staphylococcus aureus is recorded as 23.73%; with Escherichia coli it was -20.02%.
`COc1ccc(OC)c(CC(=O)Nc2cc(OC)ccc2OC)c1`: the Inhibition with Staphylococcus aureus is listed as 27.17%; with Escherichia coli it was -12.93%.
In the case of `O=C(Cc1cc(O)ccc1O)Nc1ccc(O)cc1`, the Inhibition is given as 29.77% in the assay with Staphylococcus aureus and -10.96% with Escherichia coli.
For the molecule `COc1ccc(OC)c(C(=O)/C=C/c2c[nH]c3ccc(OC)cc23)c1`, the Inhibition was 20.69% in the assay on Staphylococcus aureus and -14.33% with Escherichia coli.
On to `COC(=O)C1(Cc2ccc(OCc3c(Cl)cccc3Cl)cc2)C(C)C(=O)N1Cc1ccc(OC)cc1` (configuration not stated), for which the Inhibition was 19.17% with Staphylococcus aureus and -12.56% in the assay on Escherichia coli.
For the molecule `COC(=O)c1c(C(Cc2ccccc2)NC(=O)OCc2ccccc2)[nH]c2ccccc12` (configuration not stated), the Inhibition is given as 22.9% in the assay on Staphylococcus aureus and -13.62% with Escherichia coli.
For `COc1ccc(OC)c(C(=O)/C=C/c2ccc(O)cc2)c1`, in that order: 10.84% and -21.08%.
In the case of `O=C(/C=C/c1ccccc1O)c1cc(O)c(O)cc1O`, the Inhibition in the assay on Staphylococcus aureus is recorded as 26.82%; in the assay on Escherichia coli, -8.37%.

A word on the Inhibition: it is the drop in the measured response relative to a control, in per cent.

(Values after ChEMBL document CHEMBL4513136, “CO-ADD screening of CSIC (Spain) compounds”.)
